# Experimental data taken from PubChem BioAssay AID1851 (National Center for Advancing Translational Sciences (NCATS), 2009).
# Among all 16,000 compounds or so, about 5,100 (32%) were called active. Another 25% or so got no clear call; they are omitted. The call rests on the fitted dose curve; in most records, active means well fitted curve in the direction sought with a large enough effect; inconclusive means small, poorly fitted or top-dose-only effect, or effect the other way; inactive means no such curve, though single readings can be large or run the other way. This is one part of the list.
# Target: Cytochrome P450 3A4 (Homo sapiens) (UniProt P08684)
# Sequence (P08684 whole entry, looked up): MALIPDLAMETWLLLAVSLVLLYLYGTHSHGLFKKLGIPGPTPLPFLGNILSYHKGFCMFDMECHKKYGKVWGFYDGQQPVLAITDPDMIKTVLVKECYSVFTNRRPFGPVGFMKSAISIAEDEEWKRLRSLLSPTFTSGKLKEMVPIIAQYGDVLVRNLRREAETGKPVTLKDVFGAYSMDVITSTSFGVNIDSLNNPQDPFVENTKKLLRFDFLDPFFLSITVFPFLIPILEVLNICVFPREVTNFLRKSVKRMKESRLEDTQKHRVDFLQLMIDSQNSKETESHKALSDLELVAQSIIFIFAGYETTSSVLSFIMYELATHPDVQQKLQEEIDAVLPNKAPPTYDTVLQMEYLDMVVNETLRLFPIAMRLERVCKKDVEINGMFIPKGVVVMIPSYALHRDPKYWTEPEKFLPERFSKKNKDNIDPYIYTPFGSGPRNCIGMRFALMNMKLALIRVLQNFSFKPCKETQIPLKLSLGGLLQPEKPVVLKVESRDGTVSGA
# Assay: Cytochrome panel assay with activity outcomes
# Settings: recombinant CYP, pro-luciferin dealkylation, luminescence, p450-cyp3a4; series mostly up to 57.1 µM; activity, negative = inhibition: at the top concentration
# On the % scale 0 is the no-effect control and ±100 the full control effect.
SMILES,AC50,"activity, negative = inhibition"
Cc1ccc(C)c(Nc2nc3nonc3nc2N2CCOCC2)c1,–,-12.1% [at 2.29 µM] (inactive)
CC1=C(C(=O)Nc2ccccc2)C(c2ccco2)NC(=S)N1 (stereo not drawn),–,0.933% [at 2.29 µM] (inactive)
COC(=O)CC1C(=O)NCCN1C(=O)Nc1ccc(Cl)cc1 (stereo not drawn),–,-7.49% (inactive)
NCCCCC(=O)O,–,-3.14% (inactive)
O=C(O)CC[P+](c1ccccc1)(c1ccccc1)c1ccccc1,–,9.68% [at 11.4 µM] (inactive)
O=S(=O)(Nc1cccnc1Cl)c1ccc2c(c1)OCCO2,–,7.34% [at 2.29 µM] (inactive)
CSC1(SC2=NCCN2)SC2(NCCN2)S1,1.26 µM (active),–
OCC1CCCN(Cc2ccc(-c3ccccc3)cc2)C1 (stereo not drawn),–,-6.47% (inactive)
Cc1cccc(Sc2c([N+](=O)[O-])ncn2C)n1,–,-3.51% (inactive)
CC1CC(=O)c2cnc(N)nc2C1 (stereo not drawn),–,6.35% (inactive)
O=C(Cc1ccccc1)NC(NCCc1ccccc1)C(Cl)(Cl)Cl (stereo not drawn),14.1 µM (active),–
COCCn1c(=O)c(-c2ccc(OC)cc2)nc2cnc(N3CCOCC3)nc21,–,-11.4% (inactive)
CC(=O)N1c2c(cc(Br)cc2S(=O)(=O)NCC2COc3ccccc3O2)CC1C (stereo not drawn),7.94 µM (active),–
CCOC(=O)c1[nH]c2ccc(OC)cc2c1NC(=O)c1ccc2c(c1)OCO2,1.41 µM (active),–
COc1ncc2nc(-c3cccs3)c(=O)n(CCc3ccccc3)c2n1,10 µM (active),–
O=C(CSc1nnc(CNc2ccccc2)o1)N1CCCc2ccccc21,8.91 µM (active),–
Cc1ccc(NC(=O)c2c(C(F)(F)F)nn(C)c2SCc2cccc(C(F)(F)F)c2)cc1C,3.16 µM (active),–
Cc1ccc(CNC(=O)[C@H]2C[C@@H]2[C@H](NP(=O)(c2ccccc2)c2ccccc2)c2ccccc2)c(F)c1F,0.316 µM (active),–
CC(C)(C)N(NC(=O)Nc1ccccc1)C(=O)c1ccccc1Cl,14.1 µM (active),–
O=c1c(C=Nc2ccc(Oc3ccccc3)cc2)c[nH]n1-c1cccc(Cl)n1,–,-25.6% (inactive)
Cc1ccccc1NC(=O)C(C)c1cccc(C(=O)c2ccccc2)c1 (stereo not drawn),7.94 µM (active),–
N[C@@H](Cc1nn[nH]n1)C(=O)O,–,-2.7% [at 11.4 µM] (inactive)
COc1ccc(-c2cc(C(=O)NCc3cccnc3)no2)cc1OC,2.51 µM (active),–
Clc1ccccc1-c1nccc(NCCN2CCOCC2)n1,15.8 µM (active),–
O=C(N/N=C1/C[C@@H](O)[C@@H](O)[C@@H]2[C@@H]3C(=O)N(Cc4ccc5c(c4)OCO5)C(=O)[C@H]3CC[C@H]12)OCc1ccccc1,3.98 µM (active),–

SMILES,AC50,"activity, negative = inhibition"
CSc1nc(NC2CCCC2)c([N+](=O)[O-])c(NC2CCCC2)n1,–,-23.7% (inactive)
Cc1sc(NC(=O)c2ccco2)c(C(c2cccnc2)N2CCCC2)c1C (stereo not drawn),1.58 µM (active),–
O=C1CSC(c2ccccc2F)N1c1cc(Cl)ccc1O (stereo not drawn),25.1 µM (active),–
O=C(Nc1ccc(-c2cc3ccccc3oc2=O)c(Cl)c1)c1cccnc1,–,-10% (inactive)
COc1ccc(C)cc1NC(=O)CCC(=O)Nc1nnc(C(F)(F)F)s1,–,1.53% (inactive)
O=S1(=O)[C@H]([C@H]2CC3c4ccccc4C2c2ccccc23)[C@@H](N2CCCCC2)[C@@H]1c1ccccc1,1 µM (active),–
Nc1nc(N)c(N=Nc2ccc(C(=O)O)c(O)c2)c(N)n1,–,-18% [at 11.4 µM] (inactive)
Cc1ccc(C)c(C(=O)CN2C(=O)c3ccccc3S2(=O)=O)c1,7.94 µM (active),–
O=c1oc2c(Cl)cc(Cl)cc2cc1-c1nnc(Nc2ccccc2F)s1,–,-9.44% (inactive)
O=S(=O)(CC(O)COc1ccccc1Cl)c1ccccc1 (stereo not drawn),–,-5.32% [at 11.4 µM] (inactive)
COc1cccc(-c2cc(NCc3cccs3)ncn2)c1,7.94 µM (active),–
Cc1ccc(C(=O)NCc2ccc(N3CCN(C(=O)OC(C)(C)C)CC3)cc2)cc1,–,-19.6% (inactive)
O=C(NC1CCCC1)C(c1ccc(F)cc1)N(Cc1ccc(F)cc1)C(=O)c1ccn[nH]1 (stereo not drawn),–,-28.2% [at 2.29 µM] (inactive)
Cc1ccc(C(=O)C(OC(=O)CNS(=O)(=O)c2ccccc2)c2ccccc2)cc1 (stereo not drawn),14.1 µM (active),–
CS(=O)(=O)N1CCC[C@@]2(CCN(c3ccncc3)C2)C1,7.94 µM (active),–
COc1ccc(S(=O)(=O)n2ccc(-c3cnc(-c4ccccc4)s3)n2)cc1,3.98 µM (active),–
COc1ccc(-n2c(=O)c(-c3ccc(F)cc3)nc3cncnc32)cc1,–,-30.6% (inactive)
Cc1cccc(NC(=O)Cn2c(=O)n3nc(CCn4nc(C)cc4C)nc3c3ccccc32)c1,5.01 µM (active),–
CCOC(=O)c1ccc(NC(=O)C2CCCO2)cc1 (stereo not drawn),–,-7.73% [at 11.4 µM] (inactive)
O=C(/C(=C/c1ccc(Cl)cc1)c1nc2ccccc2[nH]1)c1ccccc1,3.55 µM (active),–
COc1ccc(-c2cc(C3CCN(c4ccc(C(C)=O)cc4[N+](=O)[O-])CC3)[nH]n2)cc1,4.47 µM (active),–
C[C@H](CN(C)C)C(O)(c1ccccc1)c1ccccc1,–,-14.1% [at 11.4 µM] (inactive)
CCN(CC(=O)Nc1ccc([N+](=O)[O-])cc1OC)c1ccccc1,12.6 µM (active),–
Cc1nc(-c2c(C(F)(F)F)noc2-c2ccc(O)cc2O)cs1,0.501 µM (active),–
O=C(NN=C1C2CC3CC(C2)CC1C3)c1ccncc1,25.1 µM (active),–

SMILES,AC50,"activity, negative = inhibition"
CCC(C)NC(=O)NC(=O)N(C1CCCCC1)S(C)(=O)=O (stereo not drawn),–,4.9% (inactive)
COc1ccc(C/C(N)=N/OC(=O)Cc2ccccc2)cc1OC,3.16 µM (active),–
CCOC(=O)c1[nH]c(C)c(C)c1C,–,-10.8% (inactive)
CCCc1cc2c(n1Cc1cc(F)cc(F)c1)C(C)C1CN(C(=O)c3ccccc3)C(C)(C(=O)OC)C21 (stereo not drawn),3.16 µM (active),–
Cc1ccc(C(=O)Nc2ccc(N3CCOCC3)nc2)cc1,–,-10.3% (inactive)
CO[C@H]1COC(=O)[C@@H](Cc2ccccc2)NC(=O)[C@@H](C)COC(=O)CCC[C@@H]1C,3.16 µM (active),–
COc1ccc(CNC(=O)Cc2csc(Nc3nc(=S)[nH]c4ccccc34)n2)cc1,1.26 µM (active),–
c1ccc(-n2cnc3cc(NCc4cccs4)ccc32)cc1,7.08 µM (active),–
Cc1ncc(N=Nc2ccccc2Cl)c(-c2ccccc2)n1,–,-21.3% (inactive)
N[C@H](CCCC(=O)O)C(=O)O,–,-2.17% (inactive)
Cn1c(CNS(=O)(=O)c2ccc(F)cc2)n[nH]c1=S,–,-10.2% (inactive)
Nc1ccc(S(=O)(=O)NC(=O)c2ccccc2)cc1,–,-6.82% [at 25.6 µM] (inactive)
CC(=O)[C@@H](C)CCO[C@@]1(C)OCC[C@@H]1C,–,-5.36% [at 11.4 µM] (inactive)
O=C(CN1CCN(C2CCCCC2)CC1)NCCC1=CCCCC1,–,-10.2% (inactive)
COc1ccc(OC)c(NC(=O)C(CC(=O)O)NCc2ccco2)c1 (stereo not drawn),–,-1.25% (inactive)
O=C(O)CCC(=O)N1CCc2cc(S(=O)(=O)N3CCCCC3)ccc21,–,3.03% (inactive)
COc1cc(OC)c(C2N(c3cc(C)on3)C(=O)C3CCCN32)cc1OC (stereo not drawn),–,-22.1% (inactive)
CCCc1cc2c(cc1NC(=O)c1ccc(Br)cc1)OCO2,1.12 µM (active),–
C[C@@H](C(=O)NCc1ccc(S(C)(=O)=O)cc1)[C@H]1C[C@]1(C)[C@H](NC(=O)OCc1ccccc1)c1ccccc1,3.16 µM (active),–
c1ccc(CNc2nc(-c3ccoc3)nc3ccccc23)cc1,12.6 µM (active),–
CN(Cc1cc(C(C)(C)C)cc(Br)c1O)Cc1cc(C(C)(C)C)cc(Br)c1O,–,-11.7% [at 11.4 µM] (inactive)
O=C(NCCc1c[nH]c2ccccc12)C1CCN(c2nnc(N3CCCC3=O)s2)CC1,8.91 µM (active),–
CCOC(=O)CSc1nc2ccccc2c(=O)n1CC1CCC(C(=O)NCc2ccco2)CC1 (stereo not drawn),5.01 µM (active),–
COc1cc(/C=N/NC(=O)c2cccnc2)ccc1OC(=O)c1ccc2c(c1)OCO2,1.26 µM (active),–
COc1ccccc1-c1cncnc1NCCNC(C)=O,2 µM (active),–

SMILES,AC50,"activity, negative = inhibition"
CCCCCCCCCCCCCCCC(=O)NC(C)C,–,-13.2% (inactive)
O=[N+]([O-])c1nccn1C[C@H](O)CN1CCCCC1,–,-20.2% [at 11.4 µM] (inactive)
O=C(O)c1cc(=O)cc(C(=O)O)[nH]1,–,-8.24% (inactive)
Cc1ccc(S(=O)(=O)N(CC(=O)NCCC2=CCCCC2)Cc2ccccc2F)cc1,–,-9.36% [at 2.29 µM] (inactive)
CCNc1ncc2ncc(=O)n(C[C@H]3CCCO3)c2n1,–,-21% (inactive)
CSC(N)=NCCC[C@@H](N)C(=O)O,–,-22.9% (inactive)
N#CN(CC(N)=O)c1nc(N2CCCCC2)nc(N2CCCCC2)n1,–,-13.4% [at 11.4 µM] (inactive)
FC(F)(F)c1ccccc1-c1cncnc1Nc1ccccc1,0.501 µM (active),–
CC(=O)c1cc(C#N)c(Oc2cccc(C(F)(F)F)c2)nc1C,–,-25% (inactive)
CCn1c(SCC(=O)c2ccc(OC)cc2)nnc1C1CC1,22.4 µM (active),–
c1csc(CNc2ncnc3ccc(-c4ccoc4)cc23)c1,7.94 µM (active),–
O=C(N/N=C/c1ccccn1)c1ccc(Br)o1,–,1.3% (inactive)
O=C(Nc1cccc(OC(=O)c2cccnc2)c1)c1cccnc1,–,-4.22% [at 2.29 µM] (inactive)
CCOc1ccccc1Nc1nc(-c2sc(NC(=O)c3ccccc3)nc2C)cs1,7.94 µM (active),–
O=C(Nc1ccc(C(=O)Nc2ccc(C(=O)Nc3ccc(S(=O)(=O)O)c4cc(S(=O)(=O)O)cc(S(=O)(=O)O)c34)cc2)cc1)Nc1ccc(C(=O)Nc2ccc(C(=O)Nc3ccc(S(=O)(=O)O)c4cc(S(=O)(=O)O)cc(S(=O)(=O)O)c34)cc2)cc1,–,-13.5% (inactive)
Cc1cc(N)n(-c2ccc3ccccc3c2)n1,28.2 µM (active),–
COc1c(Cl)cc(Cl)cc1CNCCNCCO,–,-7.63% (inactive)
CC(C)C12CN3CC(C(C)C)(CN(C1)C3c1ccco1)C2=O (stereo not drawn),–,-2.45% [at 2.29 µM] (inactive)
Cc1noc(C)c1C(=O)N1CCC[C@@]2(CCN(C(=O)Nc3cccc(F)c3)C2)C1,5.01 µM (active),–
CC1CCC(NC(=O)CC(C)(C)Cc2nc3ccccc3c(=O)[nH]2)CC1 (stereo not drawn),–,13.9% (inactive)
C/C(=C\c1ccco1)C1C(C#N)=C(N)Oc2n[nH]c(-c3ccccc3)c21 (stereo not drawn),3.98 µM (active),–
COc1ccc(-c2cc(C(=O)O)c3c(C)nn(-c4ccccn4)c3n2)cc1,–,-12.3% (inactive)
O=C(CCN1CCN(c2ccccc2F)CC1)Nc1ccccc1F,–,-5.33% (inactive)
